Reference: PubChem BioAssay (NCI)
About 83,000 compounds went through this panel and 20% of them were active in at least one assay; those are over-represented in the sample as a whole.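 Single-concentration screen, 48 h exposure, 96-well plates. Endpoint: percent growth. Below 10 = active.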 Active and inactive are the calls of the source.

Legend:
Assay in all cases: NCI-60 one-dose screen, 48 h (100 = growth as untreated, 0 = no growth, -100 = all killed)
Details in all cases: 10 µM unless noted
[1] = tested on: DU-145 prostate
[2] = tested on: K-562 leukemia
[3] = tested on: MALME-3M melanoma
[4] = tested on: MDA-MB-231 breast
[5] = tested on: RXF 393 renal
[6] = tested on: SF-268 CNS
[7] = tested on: SF-295 CNS
[8] = tested on: SF-539 CNS
[9] = tested on: UACC-257 melanoma
[10] = tested on: M14 melanoma

Measured: growth

CCCCCCCCCCC(C[N+](C)(C)C/C=C/c1ccccc1)C(O)c1ccccc1 (stereo not given)
active: [1] 1.19% | [2] -35.9% | [3] -28.6% | [4] -55.9% | [5] -54.3% | [6] -0.479% | [10] 6.02%
inactive: [7] 35.6% | [8] 40.5% | [9] 21%

CCCCN(CCCC)CCCNc1c2c(nc3ccc(Cl)cc13)CCCC2
inactive: [1] 107% | [2] 72.8% | [3] 126% | [4] 70.5% | [5] 109% | [6] 92.3% | [7] 90.1% | [8] 100% | [9] 105% | [10] 98%

COc1ccc2cnc(N)c(C#Cc3cc(C(=O)Nc4ccc(CN5CCN(C)CC5)c(C(F)(F)F)c4)cnc3C)c2c1
inactive: [1] 64% | [6] 62.5% | [7] 78.9% | [8] 31.3% | [9] 33.1%
active: [2] -42.8% | [3] -66.4% | [4] 9.87% | [5] -12.9% | [10] 7.97%

Oc1ccccc1\C=N/N=C/C=C/c1ccccc1
inactive: [1] 105% | [2] 82.9% | [3] 102% | [4] 67.1% | [5] 117% | [6] 88.9% | [7] 98.4% | [8] 104% | [9] 107% | [10] 95.8%

CCCCCCNc1nc(N2CCOCC2)c2[nH]c(NCCCCCC)nc2n1
active: [1] -88.1% | [2] -52.4% | [3] -62.2% | [4] -94.4% | [5] -84.9% | [6] -92.8% | [7] -61.8% | [8] -94.4% | [9] -95.4% | [10] -98%

CCC(C)[C@H](NC(=O)Nc1cc(C(F)(F)F)cc(C(F)(F)F)c1)C(=O)N[C@@H](Cc1cn(C)cn1)C(=O)OC (stereo not given in full)
active: [1] -96.4% [100 µM] | [2] -68.3% [100 µM] | [3] -86.5% [100 µM] | [4] -96.3% [100 µM] | [5] -86.6% [100 µM] | [6] -87.9% [100 µM] | [7] -93.3% [100 µM] | [8] -96% [100 µM] | [9] -97.5% [100 µM] | [10] -89.7% [100 µM]

C/C(=C\c1ccc2ccccc2c1)[N+](=O)[O-]
active: [2] 5.31% | [3] -58.7% | [5] -86.1%
inactive: [1] 27% | [4] 50.8% | [6] 21% | [7] 92.2% | [8] 15.6% | [9] 68.9% | [10] 22.4%

Nc1nc2c(c3cnccc13)C(c1cccc(Br)c1)Cc1cnccc1-2 (stereo not given)
active: [2] 9.88% | [4] 4.34% | [5] 7.59% | [8] -15.9% | [10] -12.7%
inactive: [1] 11.4% | [3] 36.1% | [6] 20.3% | [7] 13.6% | [9] 55.5%

COc1cc(-c2c3c(cn2CCN2CCCCC2)-c2oncc2CC3)cc(OC)c1OC
inactive: [1] 109% | [2] 108% | [3] 110% | [4] 109% | [5] 100% | [6] 94.7% | [7] 97.6% | [8] 94% | [9] 109% | [10] 105%

COC(=O)c1ccc2[nH]c(O)c(C(=Nc3ccc(N(C)C(=O)CN4CCN(C)CC4)cc3)c3ccc(OC)cc3)c2c1
active: [2] 4.93% | [3] 6.81% | [5] -24.8% | [8] -0.308%
inactive: [1] 21.1% | [4] 23.6% | [6] 21.3% | [7] 37.6% | [9] 48.9% | [10] 14.3%

Cc1ccc(NC(=O)CCl)cc1Cl
inactive: [1] 111% | [2] 87.3% | [3] 78.7% | [4] 89.4% | [5] 102% | [6] 103% | [7] 81.2% | [8] 108% | [9] 90.5% | [10] 104%

CC1=C(C)C[C@]2(C(=O)O[C@H]3CCCC[C@@H]32)[S@](=O)C1
inactive: [1] 107% | [2] 102% | [3] 110% | [4] 125% | [5] 112% | [6] 96.4% | [7] 106% | [8] 114% | [9] 97.7% | [10] 103%

CC(=O)NCCN
inactive: [1] 116% | [2] 101% | [3] 100% | [4] 101% | [5] 90.1% | [6] 108% | [7] 101% | [8] 94.9% | [9] 86.9% | [10] 108%

CCN(CC)CCCNc1c2ccc(Cl)cc2nc2ccc(OC)cc12
active: [1] 5.08% | [2] -21.9% | [3] -59.7% | [4] -39.5% | [5] -57.9% | [6] -10.1% | [7] -21.7% | [8] -65.7% | [10] -79%
inactive: [9] 33.4%

CCOC(=O)c1c(C)oc2ncnc(Nc3ccc(C(=O)NCCc4ccccc4)cc3)c12
inactive: [1] 82.1% | [2] 89% | [3] 89.5% | [4] 85.7% | [5] 71.8% | [6] 74.1% | [7] 90.4% | [8] 58.9% | [9] 79.7% | [10] 81.3%

COC(=O)C(C)[C@H]1CC[C@@H]2[C@]1(C)CC=C1[C@]23C=C[C@]2(C[C@@H](OC(C)=O)CC[C@]12C)C(C(=O)OC)C3C(=O)OC (stereo not given in full)
inactive: [1] 99.6% | [2] 48.8% | [3] 73.1% | [4] 89.5% | [5] 102% | [6] 90.5% | [7] 88.4% | [8] 99.3% | [9] 97.5% | [10] 96.5%

N/C(=N\O)c1ccncc1
inactive: [1] 104% | [2] 104% | [3] 108% | [4] 102% | [5] 115% | [6] 97.9% | [7] 94.5% | [8] 105% | [9] 106% | [10] 99.8%

CC1Cc2cc(F)ccc2-n2cccc21 (stereo not given)
inactive: [1] 106% | [2] 108% | [3] 101% | [4] 94% | [5] 136% | [6] 110% | [7] 104% | [8] 101% | [9] 101% | [10] 111%

COc1cc(-c2nn(-c3ccc(NC(=O)c4ccc(Cl)c(Cl)c4)cc3)cc2-c2ccncc2)ccc1Cl
inactive: [1] 82% | [2] 17% | [3] 111% | [4] 54.9% | [6] 67.6% | [8] 47.7% | [9] 110% | [10] 62.3%
active: [5] -55.1% | [7] -42.3%

COC1NC(Cl)=C(C#N)C(C#N)(C#N)C1(C)C (stereo not given)
inactive: [1] 94.2% | [2] 77.1% | [3] 146% | [4] 88.6% | [6] 122% | [7] 115% | [8] 92.3% | [9] 102% | [10] 59.1%
active: [5] 3.25%

CC(C)CSc1nc(-c2ccc(F)cc2)c(C#N)c(N2CCCCC2)n1
inactive: [1] 94.1% | [2] 95.8% | [3] 86.1% | [4] 101% | [5] 87.7% | [6] 90.9% | [7] 92.6% | [8] 103% | [9] 100% | [10] 89.8%

N#Cc1ccc(OCc2nc(N)nc(N)c2-c2ccc(Cl)c(Cl)c2)cc1
inactive: [1] 34.3% | [2] 12.6% | [3] 49.5% | [4] 50.7% | [5] 46% | [6] 33.6% | [8] 22.7% | [9] 22.8% | [10] 27.6%
active: [7] 3.74%

COc1cc2ncnc(-n3ncc4cc(NC(=O)Nc5ccc(Cl)c(C)c5)ccc43)c2cc1OC
inactive: [1] 101% | [2] 90.5% | [3] 82.8% | [4] 98.9% | [5] 99.4% | [6] 102% | [7] 96.9% | [8] 59.7% | [9] 102% | [10] 79.3%

COc1ccc(-c2nc(SCC(C)C)nc(Nc3ccc(C)cc3)c2C#N)cc1
inactive: [1] 85.9% | [2] 68.8% | [3] 74.3% | [4] 68.4% | [5] 88.2% | [6] 85.3% | [7] 64.4% | [8] 63.5% | [9] 103% | [10] 88.8%

CC(O)C(N)=O (stereo not given)
inactive: [1] 109% | [2] 101% | [3] 105% | [4] 114% | [5] 107% | [6] 103% | [7] 95% | [8] 94.7% | [9] 112% | [10] 97.9%

COc1cc2ncnc(Nc3ccc4c(cnn4C(=O)Nc4ccccc4)c3)c2cc1OC
inactive: [1] 89.3% | [2] 58.3% | [3] 85.6% | [4] 112% | [5] 87.3% | [6] 97.2% | [7] 100% | [8] 86.1% | [9] 94.9% | [10] 95.7%

C/C(=N\Nc1cccc(Cl)n1)c1ccccn1
inactive: [1] 23.3% | [3] 21.6% | [4] 36.8% | [5] 24% | [6] 12.8%
active: [2] 6.59% | [7] 0.34% | [8] 1.72% | [9] 2.3% | [10] -23.8%

Cc1cc2c(-c3nc4ccccc4n3C)c(O)c(O)cc2c(O)c1-c1c(C)cc2c(-c3nc4ccccc4n3C)c(O)c(O)cc2c1O
inactive: [1] 43.5% | [2] 37.5% | [3] 86.1% | [4] 57.3% | [5] 62.7% | [6] 38.5% | [7] 26% | [8] 22.1% | [9] 82.9% | [10] 34.9%
